Screens from PubChem.
BAZ2B block: BAZ2B (human) inhibition; Q9UIF8; AlphaScreen BAZ2B-H3K14Ac peptide displacement; Potency, µM (top dose mostly 114 µM), inactives show top-dose activity change, negative = inhibition, most hits filed as inhibitors; hit rate 4.4% among 360,000; AID 504333; also: % is scaled to controls: 0 for no effect and ±100 for the full control effect; nearly all actives have a fitted effect of over 60% in size
Target sequence (Q9UIF8 whole entry, looked up): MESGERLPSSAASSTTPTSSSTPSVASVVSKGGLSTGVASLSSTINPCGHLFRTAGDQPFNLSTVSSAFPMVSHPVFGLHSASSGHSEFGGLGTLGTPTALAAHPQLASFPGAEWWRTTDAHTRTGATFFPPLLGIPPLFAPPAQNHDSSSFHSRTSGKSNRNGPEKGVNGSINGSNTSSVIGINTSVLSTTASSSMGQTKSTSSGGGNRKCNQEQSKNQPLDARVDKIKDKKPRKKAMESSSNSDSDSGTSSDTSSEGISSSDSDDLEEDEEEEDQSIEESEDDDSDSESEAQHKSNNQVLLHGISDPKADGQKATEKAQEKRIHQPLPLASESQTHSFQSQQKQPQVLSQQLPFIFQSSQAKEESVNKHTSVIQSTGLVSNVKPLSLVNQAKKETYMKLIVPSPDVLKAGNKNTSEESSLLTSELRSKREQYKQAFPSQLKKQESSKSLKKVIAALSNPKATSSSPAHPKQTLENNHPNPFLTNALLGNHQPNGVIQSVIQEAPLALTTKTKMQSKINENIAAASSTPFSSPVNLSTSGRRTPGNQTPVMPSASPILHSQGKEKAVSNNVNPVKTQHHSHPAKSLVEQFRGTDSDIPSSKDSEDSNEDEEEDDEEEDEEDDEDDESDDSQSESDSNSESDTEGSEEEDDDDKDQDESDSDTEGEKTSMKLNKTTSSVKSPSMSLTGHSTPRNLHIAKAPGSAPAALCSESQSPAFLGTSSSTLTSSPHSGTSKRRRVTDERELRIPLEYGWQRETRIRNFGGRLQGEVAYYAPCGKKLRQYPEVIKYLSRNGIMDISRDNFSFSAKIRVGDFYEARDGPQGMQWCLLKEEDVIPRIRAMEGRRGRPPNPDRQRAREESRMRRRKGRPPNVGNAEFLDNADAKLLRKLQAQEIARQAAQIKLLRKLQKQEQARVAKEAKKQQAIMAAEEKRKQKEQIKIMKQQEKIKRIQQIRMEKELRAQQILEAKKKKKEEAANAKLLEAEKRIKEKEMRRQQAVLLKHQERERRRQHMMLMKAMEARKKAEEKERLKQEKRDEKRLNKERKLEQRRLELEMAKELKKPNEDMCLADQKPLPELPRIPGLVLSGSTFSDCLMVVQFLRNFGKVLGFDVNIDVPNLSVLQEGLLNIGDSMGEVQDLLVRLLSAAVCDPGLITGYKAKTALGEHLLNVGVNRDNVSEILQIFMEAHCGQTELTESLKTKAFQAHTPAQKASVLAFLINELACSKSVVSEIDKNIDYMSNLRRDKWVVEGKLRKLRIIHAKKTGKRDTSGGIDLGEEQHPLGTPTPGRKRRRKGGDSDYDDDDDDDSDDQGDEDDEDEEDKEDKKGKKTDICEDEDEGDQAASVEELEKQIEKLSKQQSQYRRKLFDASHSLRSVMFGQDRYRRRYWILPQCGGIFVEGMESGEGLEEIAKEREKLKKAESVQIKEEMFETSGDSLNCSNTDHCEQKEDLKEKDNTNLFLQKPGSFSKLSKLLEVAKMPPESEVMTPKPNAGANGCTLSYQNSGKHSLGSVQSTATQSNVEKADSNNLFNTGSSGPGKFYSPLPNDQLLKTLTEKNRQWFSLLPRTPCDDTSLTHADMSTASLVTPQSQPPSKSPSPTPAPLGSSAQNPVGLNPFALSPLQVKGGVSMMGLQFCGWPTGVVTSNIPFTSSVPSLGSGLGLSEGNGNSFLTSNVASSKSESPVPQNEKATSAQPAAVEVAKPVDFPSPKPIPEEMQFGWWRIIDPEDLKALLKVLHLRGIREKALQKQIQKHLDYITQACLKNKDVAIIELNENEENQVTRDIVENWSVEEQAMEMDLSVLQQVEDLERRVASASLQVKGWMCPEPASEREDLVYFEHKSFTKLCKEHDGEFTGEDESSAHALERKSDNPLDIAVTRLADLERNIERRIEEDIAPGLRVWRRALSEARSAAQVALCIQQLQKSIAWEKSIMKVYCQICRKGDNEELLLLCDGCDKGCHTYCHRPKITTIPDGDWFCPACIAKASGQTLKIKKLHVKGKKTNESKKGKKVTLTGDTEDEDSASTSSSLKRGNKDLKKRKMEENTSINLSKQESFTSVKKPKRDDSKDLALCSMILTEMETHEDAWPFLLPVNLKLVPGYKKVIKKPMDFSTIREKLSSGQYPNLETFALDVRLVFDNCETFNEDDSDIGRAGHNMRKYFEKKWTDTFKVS
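Complex of BAZ2B and biotin-H3K14Ac (50 nM apiece) forms over 30 min at RT, then faces library compounds up to 110 uM for another 30 min; AlphaScreen beads added, 20 min dark incubation, luminescence read.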
G9a block: inhibitors of human histone lysine methyltransferase G9a | G9a H3K9 monomethylation, AlphaScreen, 2 h | Potency, µM (highest dose often 102 µM), for the others: at the highest dose activity, negative = inhibition, hits mostly inhibitors | hit rate 8.8% among 350,000; also: % is scaled to controls: 0 for no effect and ±100 for the full control effect; nearly all actives have a fitted effect of over 75% in size
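Signal arises when biotinylated H3K9 peptide, once monomethylated, bridges streptavidin donor and antibody-captured acceptor beads. Enzyme at 20 nM was preincubated 15 min with test compounds; peptide 500 nM and SAM 20 uM then reacted for 2 h.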
12-LOX inh: inhibitors of human 12S-lipoxygenase ALOX12; purified 12hLO, xylenol orange hydroperoxide absorbance; Potency, µM (series often up to 108 µM), for inactives: at the top dose activity change, negative = inhibition, actives largely listed as inhibitors; hit rate 1.1% among 580,000; AID 1671190; also: % is scaled to controls: 0 for no effect and ±100 for the full control effect
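Purified human 12hLO (150 nM final) in 25 mM Hepes, 0.01% Triton X-100, pH 7.0 was preincubated 15 min at room temperature with compound. Then 40 uM arachidonic acid was added, 30 min. Hydroperoxide was read by Fe-XO absorbance ratio 573/405 nm.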
PLK1 PBD block: inhibitors of human PLK1 polo-box domain binding; Plk1 PBD binding of FITC phosphopeptide, fluorescence polarization; P53350; AID 720504; hit rate 2.8% among 360,000; Potency, µM, without a hit: max response, negative = inhibition, most hits filed as inhibitors; also: series mostly up to about 57 µM; % is scaled to controls: 0 for no effect and ±100 for the full control effect; nearly all actives have a fitted effect of over 65% in size
HP1b binding inh: blocks HP1-beta chromodomain binding to methylated histone tails | AlphaScreen HP1-beta / biotin-H3K9me3 peptide binding | Potency, µM (highest dose often 114 µM), without a hit: top-dose activity change, negative = inhibition, hits mostly inhibitors | hit rate 0.56% among 390,000; also: nearly all actives have a fitted effect of over 70% in size
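AlphaScreen: HP1-beta (50 nM) preformed 30 min with biotin-H3(1-18)K9me3 peptide (50 nM) in PBS pH 7.4, 0.01% Tween-20. Compound added for 30 min at RT, then streptavidin donor/nickel chelate acceptor beads (10 ug/mL) for 30 min.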
JMJD2A Tudor: blocks the human JMJD2A Tudor domain; AlphaScreen JMJD2A-Tudor / H3K4me3 peptide binding; hit rate 4.4% among 390,000; O75164; Potency, µM (titrated, usually from 114 µM), for the others: top-dose activity change, negative = inhibition, usual class: inhibitors; also: % is scaled to controls: 0 for no effect and ±100 for the full control effect; nearly all actives have a fitted effect of over 50% in size
Numbers without * were called inactive; [ ] = remark or other dose. In the library only some 9% were active in any assay of this set; here they are far more common. Calls follow the shape of the dose curve; as a rule, active = well fitted curve in the direction sought with a large enough effect; inconclusive = small, poorly fitted or top-dose-only effect, or another doubt; inactive = no such curve, though single readings can be large; an effect the other way counts as inactive or inconclusive. Potency is read from the fitted curve at half-maximal effect.

Cc1cc(Cl)c(S(=O)(=O)NC2CCCCC2)cc1OCC(=O)Nc1nncs1 was read as BAZ2B block -17.7%, G9a block 17.8µM*, 12-LOX inh -25.9%, PLK1 PBD block -5.4%, HP1b binding inh 17.3% and JMJD2A Tudor -3.3%.
CN(CC(=O)Nc1cc([N+](=O)[O-])ccc1Cl)Cc1ccc(Br)cc1 was read as BAZ2B block inconclusive, G9a block 11.2µM*, 12-LOX inh inconclusive, PLK1 PBD block -9.2%, HP1b binding inh -16.6% and JMJD2A Tudor inconclusive.
`CCC(C)N(C(=O)CSc1nc2ccc(OC)cc2[nH]1)C1CCS(=O)(=O)C1` (stereo not given) gave BAZ2B block 7.6%, G9a block 39.8µM*, 12-LOX inh -17.4%, PLK1 PBD block -2.6%, HP1b binding inh 18.6% and JMJD2A Tudor -8.9%.
For O=C(C1=C[C@@H]2[C@H]3C(=O)N(c4cccc(Cl)c4)C(=O)[C@H]3[C@@H](C(=O)c3ccc(Cl)cc3)N2C=C1)c1ccccc1 the results were BAZ2B block -8.7%, G9a block 3.16µM*, PLK1 PBD block inconclusive, HP1b binding inh -21.0% and JMJD2A Tudor inconclusive.
Screening COc1ccc(S(=O)(=O)NCc2ccccn2)cc1NC(=O)c1ccc(Cl)cc1 returned BAZ2B block -7.2%, G9a block -3.0%, 12-LOX inh -10.7%, PLK1 PBD block -5.7%, HP1b binding inh -23.6% and JMJD2A Tudor 3.55µM*.
Cc1ccc(OCC(=O)Nc2nnc(SCc3cc(=O)n4cccc(C)c4n3)s2)cc1 was read as BAZ2B block -11.3%, G9a block -3.9%[59 µM], 12-LOX inh -25.8%, HP1b binding inh 7.8% and JMJD2A Tudor inconclusive.
Cc1cc(-c2nc(C)c(C(=O)NNS(=O)(=O)c3ccc(Cl)cc3Cl)s2)no1 was read as BAZ2B block -24.1%, G9a block 39.8µM*, 12-LOX inh inconclusive, PLK1 PBD block -8.8%, HP1b binding inh 1.1% and JMJD2A Tudor inconclusive.
For O=C(O)CCCn1nc(-c2ccccc2)c2ccccc21 the results were BAZ2B block -2.2%, G9a block -2.8%[59 µM], 12-LOX inh 25.5%, PLK1 PBD block -16.7%, HP1b binding inh 23.0% and JMJD2A Tudor -9.9%.
`Cc1cccn2c(=O)cc(CSc3nnc(NC(=O)COc4ccccc4)s3)nc12` gave BAZ2B block 28.2µM*, G9a block -27.5%[12.7 µM], 12-LOX inh inconclusive, HP1b binding inh 36.4%[57 µM] and JMJD2A Tudor 56.2µM*.
CC(C)NC(=O)C1(c2ccccc2)CC1(Cl)Cl (stereo not given) was read as BAZ2B block 0.8%, G9a block -7.4%, 12-LOX inh 1.4%, PLK1 PBD block 13.4µM*, HP1b binding inh -7.3% and JMJD2A Tudor -17.5%.
For O=C(CCC(=O)Nc1ccccc1)NNC(=O)c1ccco1 the results were BAZ2B block -1.9%, G9a block -4.2%[59 µM], 12-LOX inh 2.2%, PLK1 PBD block -7.8%, HP1b binding inh 30.9% and JMJD2A Tudor -21.9%.
For c1ccc(N2CCN(c3nc(NCc4ccco4)c4ccccc4n3)CC2)cc1 the results were BAZ2B block 44.7µM*, G9a block 44.7µM*, 12-LOX inh inconclusive, PLK1 PBD block -2.3%, HP1b binding inh -38.3% and JMJD2A Tudor 50.1µM*.
`C(=N\c1nccs1)/Nc1nccs1` gave BAZ2B block 79.4µM*, G9a block 28.2µM*, 12-LOX inh inconclusive, PLK1 PBD block -9.5%, HP1b binding inh -77.3% and JMJD2A Tudor 35.5µM*.
`COCCn1c(=O)[nH]c2cc(C(=O)Nc3nnc(C)s3)ccc21` gave BAZ2B block 2.7%, G9a block 79.4µM*, 12-LOX inh -9.7%, PLK1 PBD block -21.0%, HP1b binding inh -2.6% and JMJD2A Tudor -12.4%.
Screening CN1CCC(NC(=O)c2cccs2)CC1 returned BAZ2B block 2.3%, G9a block -32.2%[59 µM], 12-LOX inh 13.0%, PLK1 PBD block -7.6%, HP1b binding inh 18.2% and JMJD2A Tudor -8.2%.
`CS(=O)(=O)N1CCOC[C@H](Oc2ccc(C(F)(F)F)cc2)C1` gave 12-LOX inh 12.0%[176 µM].
Screening O=C(O)c1ccc(C[n+]2c(-c3ccccc3)csc2Nc2ccccc2)cc1 returned BAZ2B block 39.8µM*, G9a block inconclusive, 12-LOX inh inconclusive, PLK1 PBD block inconclusive, HP1b binding inh inconclusive and JMJD2A Tudor inconclusive.
CCOc1cccc(/C=N/Nc2ccc(S(=O)(=O)N(CC)CC)cn2)c1O was read as BAZ2B block -3.1%, G9a block 14.3%[59 µM], 12-LOX inh 19.8%, PLK1 PBD block -4.5%, HP1b binding inh 18.4% and JMJD2A Tudor -8.2%.
For CCCc1nnc(NC(=O)C2CC(=O)N(C3CCCC3)C2)s1 (stereo not given) the results were BAZ2B block 0.8%, G9a block 22.4µM*, 12-LOX inh inconclusive, PLK1 PBD block inconclusive, HP1b binding inh -9.1% and JMJD2A Tudor -11.3%.
For CCCCCOc1ccc(N2C(=O)C3C4C=CC(C3C2=O)N(C)C4=O)cc1 (stereo not given) the results were BAZ2B block 11.4%, G9a block 11.3%[59 µM], 12-LOX inh 19.8%, PLK1 PBD block -6.0%, HP1b binding inh 57.4% and JMJD2A Tudor -8.4%[57.1 µM].
For Cc1cccc(NC(=O)CCSc2nc(C)cc(C)n2)c1 the results were BAZ2B block -0.8%, G9a block 8.8%[0.501 µM], 12-LOX inh 140.8%, PLK1 PBD block -18.2%, HP1b binding inh 41.6% and JMJD2A Tudor -7.1%.
`Cc1cc(NS(=O)(=O)c2ccc(NC(=S)NC(=O)c3ccccc3)cc2)no1` gave BAZ2B block -2.0%, G9a block inconclusive, 12-LOX inh 15.8µM*, PLK1 PBD block -8.9%, HP1b binding inh 1.6% and JMJD2A Tudor -13.5%.
For COc1cccc(-c2ccc(SCC(=O)NCCc3ccccc3)nn2)c1 the results were G9a block 0.4%, 12-LOX inh 28.2%, PLK1 PBD block -5.5%, HP1b binding inh 20.3% and JMJD2A Tudor 7.2%.
For O=[S+]([O-])(c1ccc2c(c1)OCCO2)N1CCN([S+](=O)([O-])c2cc(Cl)ccc2F)CC1 the results were JMJD2A Tudor -11.0%.
For O=C(O)c1ccc(NS(=O)(=O)c2cc(Cl)ccc2Cl)cc1 the results were BAZ2B block -19.6%, G9a block -4.7%, 12-LOX inh 65.7%, PLK1 PBD block -1.3%, HP1b binding inh 46.8% and JMJD2A Tudor 0.7%.
Screening Fc1ccc(CN2CCN(c3ncnc4scc(-c5ccccc5)c34)CC2)cc1 returned BAZ2B block -10.2%, G9a block 41.1%[2.33 µM], 12-LOX inh 2.0%, PLK1 PBD block 2.3%, HP1b binding inh 21.8% and JMJD2A Tudor inconclusive.
Screening COc1ccc(Nc2nnc(-c3ccc(C)c(S(=O)(=O)NCCO)c3)c3ccccc23)cc1C(N)=O returned BAZ2B block 4.5%, G9a block -10.6%[59 µM], 12-LOX inh -21.9%, HP1b binding inh 18.1% and JMJD2A Tudor -23.5%.
Screening CCOC(=O)C1CCN(C(=O)Cn2cnc3sc(C)c(S(=O)(=O)N4CCCCC4)c3c2=O)CC1 returned BAZ2B block 5.7%, G9a block 50.1µM*, 12-LOX inh -0.6%, PLK1 PBD block -3.3%, HP1b binding inh 32.2% and JMJD2A Tudor -1.8%.
For O=C(c1ccccc1)c1nn(-c2cccc(Cl)c2)ccc1=O the results were BAZ2B block -20.7%, G9a block -1.0%, 12-LOX inh 0.2%, PLK1 PBD block -0.4%, HP1b binding inh 23.5% and JMJD2A Tudor -4.2%.
Oc1c(Br)cc(Br)cc1CNc1ccc(F)cc1 was read as BAZ2B block 39.8µM*, G9a block 44.7µM*, 12-LOX inh inconclusive, PLK1 PBD block -2.9%, HP1b binding inh -15.6% and JMJD2A Tudor inconclusive.
